Screens from PubChem BioAssay.
Compounds with a hit are over-represented: about 10% of the library has one in this group of screens.
VP16 counter – inhibits Gal4-VP16 luciferase reporter, ROR gamma counter-screen; Drosophila S2 Gal4-VP16 UAS-luciferase, luminescence, 20 h; Potency, µM (highest dose often 53.6 µM), inactives show at the top dose activity, negative = inhibition, hits mostly inhibitors; 310,000 compounds, 3.5% hits;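 further: Gal4-VP16 expression switched on by copper sulfate through the metallothionein promoter; on the % scale 0 is the no-effect control and ±100 the full control effect; nearly all actives have a fitted effect of over 50% in size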
MCF10A rerep – inducers of DNA re-replication in MCF 10A breast cells | MCF 10A DNA re-replication, Hoechst nuclear intensity, 48 h | Potency, µM (titrated, usually from 46.1 µM), without a hit: at the highest dose activity, positive = re-replication, hits mostly activators | 350,000 compounds, 2.9% hits | AID 624296; further: % of control where 0% means no effect; nearly all actives have a fitted effect of over 50% in size
KB-V1 cytotox – kills drug-selected multidrug resistant KB-V1 cells; KB-V1 MDR cells viability, CellTiter-Glo, 72 h; Potency, µM (top dose mostly 46.1 µM), hits mostly cytotoxic; 400,000 compounds, 3.4% hits; AID 1347076; further: on the % scale 0 is the no-effect control and ±100 the full control effect; nearly all actives have a fitted effect of over 60% in size
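Compound-treated KB-V1 multidrug-resistant cells, 72 h, 37 degrees C; viability by CellTiter-Glo. Fitted qHTS curves give the values.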
SW480 rerep – induces DNA re-replication in SW480 colon adenocarcinoma cells; Potency, µM (series often up to 46.1 µM), for the others: at the top dose re-replication activation, usual class: activators; 340,000 compounds, 1.8% hits; SW480 DNA re-replication, Hoechst DNA content imaging, 48 h; AID 624297; further: % of control where 0% means no effect; nearly all actives have a fitted effect of over 55% in size
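DNA re-replication was detected as more nuclei of elevated Hoechst intensity after 48 hr exposure to compound (23 nL pinned per well of 250 cells).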
RORgamma inh – inhibitors of mouse ROR gamma transcriptional activity; 310,000 compounds, 5.4% hits; Potency, µM (doses to about 53.6 µM), for the others: at the highest dose activity change, negative = inhibition, actives largely listed as inhibitors; AID 2551; Drosophila S2 Gal4-RORgamma UAS-luciferase reporter, 20 h; further: on the % scale 0 is the no-effect control and ±100 the full control effect; nearly all actives have a fitted effect of over 60% in size
Target sequence (P51450 whole entry, looked up, the tested form may be a part): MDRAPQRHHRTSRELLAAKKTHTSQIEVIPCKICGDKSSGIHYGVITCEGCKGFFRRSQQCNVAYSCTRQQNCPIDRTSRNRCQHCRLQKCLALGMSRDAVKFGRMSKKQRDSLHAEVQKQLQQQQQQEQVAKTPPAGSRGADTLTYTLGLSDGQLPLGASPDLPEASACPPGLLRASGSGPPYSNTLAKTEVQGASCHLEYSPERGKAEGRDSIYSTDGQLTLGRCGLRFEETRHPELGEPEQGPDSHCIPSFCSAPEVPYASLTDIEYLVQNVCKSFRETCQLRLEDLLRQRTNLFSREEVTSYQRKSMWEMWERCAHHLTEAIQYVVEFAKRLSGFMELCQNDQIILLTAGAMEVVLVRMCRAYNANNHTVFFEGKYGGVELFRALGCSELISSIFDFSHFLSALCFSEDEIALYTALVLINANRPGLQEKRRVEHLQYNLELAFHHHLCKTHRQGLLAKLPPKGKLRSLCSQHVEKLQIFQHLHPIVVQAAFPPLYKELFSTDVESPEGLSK
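Stable Schneider cell line, Gal4 DNA-binding domain fused to ROR gamma, UAS-luciferase. Cmpd 1 hr RT → CuSO4 700 uM final → 20 hr RT → luciferase reagent 10 min → luminescence.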
KB-3-1 tox – KB-3-1 parental cell cytotoxicity; 400,000 compounds, 1.4% hits; KB-3-1 viability, CellTiter-Glo ATP luminescence, 72 h; AID 1347075; Potency, µM (top dose mostly 46.1 µM), actives largely listed as cytotoxic; further: on the % scale 0 is the no-effect control and ±100 the full control effect; nearly all actives have a fitted effect of over 60% in size
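Viability of parental KB-3-1 cells, measured by CellTiter-Glo luminescence, followed a 72 h incubation at 37 °C with pinned compounds in phenol-red-free DMEM containing 10% FBS.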
Numbers without * were called inactive; i = inactive; ? = inconclusive; . = no result shown; [ ] = another dose, or the depositor's remark. The call rests on the fitted dose curve; in most records, active means well fitted curve in the direction sought with a large enough effect; inconclusive means small, poorly fitted or top-dose-only effect, or another doubt; inactive means no such curve, though single readings can be large; an effect the other way counts as inactive or inconclusive. Potency means the concentration at half of the fitted maximal effect.

SMILES	VP16 counter	MCF10A rerep	KB-V1 cytotox	SW480 rerep	RORgamma inh	KB-3-1 tox
O=CC1=C(N2CCOCC2)/C(=C/c2ccc(Cl)cc2)CC1	-10.4%	12.1%	?	-32.3%	-19.9%	i
CC(N=Cc1cc([N+](=O)[O-])ccc1O)c1ccccc1 (centres undefined)	?	-4.6%	i	-0.2%	?	i
O=C(c1cccc(C(F)(F)F)c1)N1CCC(O)(CS(=O)(=O)Cc2ccccc2)CC1	-4.4%	0.2%	i	-13.4%	?	i
CCN1CCc2c(sc(NC(=O)c3ccc(S(=O)(=O)N4CCCC4)cc3)c2C(=O)NC)C1	?	18.4µM*	?	?	?	?
O=C(CCS(=O)(=O)c1ccc(F)cc1)Nc1nc(-c2ccncc2)cs1	-14.2%	18.4µM*	i	?	37.7%	i
S=C(Nc1ccccc1Cl)N(CCCN1CCOCC1)Cc1ccco1	21.1%	4.4%	20.6µM*	-2.8%	-18.0%	i
CCCCCn1c(C(C)NC(=O)c2ccccc2)nc2ccccc21 (centres undefined)	.	.	i	.	.	i
FC(F)Sc1ccc(NC(=S)NC2CCCCC2)cc1	?	?	i	?	8.91µM*	i
O=C(CSc1ncccc1C(=O)O)c1ccc2ccccc2c1	2.24µM*	17.5%	i	-5.7%	11.2µM*	i
Cc1csc2sc(-c3ccnc(SCC(=O)NCc4ccccc4)n3)c(C)c12	-12.4%	?	5.8µM*	18.4µM*	27.8%	?
O=C(Nc1cccc([N+](=O)[O-])c1)c1ccc2ccccc2c1O	2.82µM*	?	4.11µM*	19.0%	-30.7%	?
Cc1ccc(Nc2ncnc3c2cnn3-c2ccccc2)c(C)c1	.	.	?	.	.	i
Cc1cc(C(=O)Nc2c(F)cc(F)cc2Br)cs1	6.3%	0.6%	?	1.0%	4.5%	i
CC1=C(C(=O)N(C(C)C)C(C)C)CC(CC(=O)NCc2cccc3ccccc23)C(=O)N1Cc1ccccc1 (centres undefined)	.	.	i	.	.	i
CCOc1ccccc1NC(=O)N1CCN(S(=O)(=O)c2ccc3c(ccn3C)c2)CC1	.	.	i	.	.	i
COc1ccc(NC(=O)N2CCC(c3nc(-c4cccs4)no3)CC2)cc1	-0.4%[0.365 µM]	8.9%	6.51µM*	-9.6%	24.6%	i
Cn1ncc2c(Nc3ccc(Br)cc3)nc(Nc3ccc(Br)cc3)nc21	?	?	i	8.3%	-26.8%	i
COc1ccccc1N1CCN(C(=O)C(CCSC)NS(=O)(=O)c2ccc3c(c2)oc(=O)n3C)CC1 (centres undefined)	.	.	i	.	.	i
C/C(=N\NC(=O)c1cccc(Br)c1)c1ccccn1	0.0282µM*	2.91µM*	1.46µM*	?	0.1µM*	?
CN(c1ccccc1)S(=O)(=O)c1ccc(C(=O)N2CCN(c3ccccc3)CC2)cc1	.	.	i	.	.	i
CC(=O)c1sc(Nc2nc3cc4c(cc3s2)OCO4)nc1C	-12.8%	18.4µM*	?	20.6µM*	5.01µM*	i
Cc1ccc(CNC(=O)CN(c2ccc(Cl)cc2Cl)S(=O)(=O)c2ccccc2)cc1	.	.	i	.	.	i
CCc1cccc(C)c1NC(=O)Cn1c(=O)cc(C)c2c(C)nn(-c3cccc(F)c3)c21	.	.	i	.	.	i
O=C(Nc1ccc(Cl)cn1)c1cccc(S(=O)(=O)N2CCCC2)c1	?	5.2%	16.4µM*	-12.6%	44.6%	i
COC(=O)c1sc(NC(=S)NNC(=O)c2c(Br)c(C)nn2C)c(C(=O)OC)c1C	?	0.0%	i	23.7%	6.31µM*	i
SMILES	VP16 counter	MCF10A rerep	KB-V1 cytotox	SW480 rerep	RORgamma inh	KB-3-1 tox
CCCOC(=O)c1ccccc1O	1.7%	-4.4%	.	-4.7%	8.4%	.
O=C(COc1ccc([N+](=O)[O-])cc1)Nc1ccc2[nH]c(=O)[nH]c2c1	.	0.9%	i	-8.6%	.	i
CCOC(=O)c1sc(NC(=O)CSc2nnc(C(C)C)n2C)nc1C	-1.6%	4.3%	23.1µM*	-9.0%	?	i
Cc1nc2sccn2c(=O)c1CCN1CCC(=C(c2ccccc2)c2ccc(F)cc2)CC1	-1.2%	5.17µM*	.	14.7%	18.0%	.
CCCCCOC(=O)Nc1ccc(S(=O)(=O)Nc2cccc([N+](=O)[O-])c2)cc1	?	?	i	-0.1%	?	i
CCNc1ncc2nc(-c3cccs3)c(=O)n(Cc3cccc(OC)c3)c2n1	8.2%	.	.	.	-14.0%	.
CCC(CC)c1nnc(NC(=O)c2cc(-c3ccccc3)nc3ccccc23)s1	11.2µM*	-64.1%	?	-14.3%	10µM*	i
O=C(NCCN1CCOCC1)c1ccc2c(c1)N(Cc1ccccc1F)C(=O)CS2	-7.2%	4.8%	i	-0.2%	-3.5%	i
Cc1sc(NC(=O)/C=C/c2ccco2)c(C(=O)OC(C)C)c1C	15.8µM*	0.8%	i	-4.5%	?	i
COc1ccc(NC(=O)CCc2c(C)nc3c(c2C)c(=O)n(C)c(=O)n3C)c(OC)c1	.	.	i	.	.	i
Cc1cc[n+](-c2ccccc2)c2ccccc12	11.2µM*	-3.4%	i	-1.2%	28.5%	?
CC(C)Oc1cccc(C(=O)NC(=S)Nc2cccc(NC(=O)c3ccccc3Cl)c2)c1	8.91µM*	-1.0%	i	0.8%	11.2µM*	i
O=C1NCC(O)=C1C=NC12CC3CC(CC(C3)C1)C2	-4.4%	14.6µM*	i	?	-10.1%	i
O=C(NC1CCCCC1)N1CCCC(c2nc3ccccc3[nH]2)C1 (centres undefined)	4.6%	-5.0%	20.6µM*	-0.8%	5.9%	i
COC(=O)C1(CC(C)C)C=C2C(=C(C)C(=O)C2C)CN1 (centres undefined)	-16.4%	.	.	.	0.6%	.
CN(Cc1ccc(F)cc1)C(=O)c1cccc(NS(=O)(=O)c2ccccc2)c1	4.2%	-1.6%	i	-2.9%	19.0%	i
COc1cc(NC(=O)c2c(-c3ccc(C)cc3)nnc3ccccc23)cc(OC)c1OC	.	.	i	.	.	i
COc1cccc(/C=N/NC(=O)c2c(-c3ccccc3)noc2C)c1O	2µM*	?	i	?	0.355µM*	?
COC(=O)C(/C=C/C(C)Cc1cc(Br)cc(OCc2ccccc2)c1OC)OCc1ccccc1 (centres undefined)	-2.2%[10 µM]	.	.	.	1.1%[10 µM]	.
CC(=O)c1c(N2CCOCC2)nc2ccc(Cl)cc2c1-c1ccccc1	-1.3%	14.6µM*	i	-10.7%	?	i
Cc1ccccc1OCc1n[nH]c(=S)n1Cc1ccccc1	?	?	i	-6.1%	3.55µM*	i
CC(C)NC(=S)N/N=C/c1cc(Br)ccc1O	4.47µM*	?	i	?	5.01µM*	i
O=S1(=O)CCOC[C@H](c2ccccc2)N1Cc1ccc(F)cc1	.	.	i	.	.	i
